In PubChem BioAssay AID2314 (National Center for Advancing Translational Sciences (NCATS), 2010):
“And” between values parts separate entries of the source, which are not always exact repeats. Equal entries are not always repeated. Out of some 300,000 compounds screened, about 37,000 (12%) were called active. Rule as the data show it: active = max response mostly above about 13% (no sharp cut-off); inactive = mostly below about 14%. For the sample, actives were picked, then their nearest neighbours and some compounds at random.

Experiment: Cycloheximide Counterscreen for Small Molecule Inhibitors of Shiga Toxin; also: read at 38.3 µM for the half of the compounds with a filed dose; 0% is about no effect
Conditions: cell reporter, cycloheximide protein synthesis inhibition counterscreen; hits give high values
With `COc1ccc(NS(=O)(=O)c2cc(NC(=O)/C=C/c3cc(OC)c(OC)c(OC)c3)ccc2N2CCCCC2)cc1` the max response was -2.53% (inactive).
In the case of `Cc1cccc(C(=O)Nc2ccccc2-c2nnn(CC(=O)Nc3ccc4c(c3)OCCO4)n2)c1`, the max response is reported as -4.9% (inactive).
With `Cc1ccc(Nc2ccccc2N)cc1` the max response was 33.2% (active).
For `CCc1ccc(CNC(=O)C2CC(=O)N(CCc3ccc(C)cc3)C2)cc1` (stereo not drawn), the max response was 0.654% (inactive).
For `COc1ccccc1OCC(=O)O/N=C(\N)c1ccccn1`, the max response was 46.9% (active).
In the case of `CCOC(=O)/C(C#N)=C/c1ccc(OCC(=O)Nc2ccccc2)c(OC)c1`, the max response is reported as 22.6% (active).
For `Cc1ccc(Nc2ccc(C(N)=O)cc2[N+](=O)[O-])cc1`, the max response was 14.3% (active).
For `COc1ccc(N(C)C(=O)CCS(=O)(=O)c2cccc3nsnc23)cc1`, the max response was 3.71% (inactive).
For `COc1ccc(/C=N/n2nnnc2N)cc1OC`, the max response was 1.75% (inactive).
For `CC1CCN(C(=O)C2CCN(S(=O)(=O)N3CCC4(CC3)OCCO4)CC2)CC1`, the max response was 5.25% (inactive).
With `COc1ccc2oc(=O)cc(-c3cc4ccccc4o3)c2c1` the max response was 4.74% (inactive).
In the case of `CCCNC(=O)CCn1nc(-c2ccccc2)c2ccccc2c1=O`, the max response is reported as -3.01% (inactive).
With `COc1ccc(CCNC(=O)CN2C(=O)CCSc3ccccc32)c(OC)c1` the max response was -1.78% (inactive).
In the case of `O=C(c1ccco1)N1CCN(C(=O)C2c3ccccc3Oc3ccccc32)CC1`, the max response is reported as 12.3% (active).
For `Cc1cc(C)n2nc(SCC(=O)NC(=O)NCc3ccco3)nc2n1`, the max response was 3.86% (inactive).
In the case of `COc1ccc(Nc2ccc([N+](=O)[O-])cn2)cn1`, the max response is reported as -2.61% (inactive).
For `CCSCc1nc(N)nc(NCCc2ccccc2)n1`, the max response was 12.6% (inactive).
With `N=c1n(Cc2ccc(Cl)cc2)c2ccccc2n1CC(O)c1ccco1` (stereo not drawn) the max response was -4.56% (inactive).
With `CC(=O)N1c2ccc(S(=O)(=O)NCCC(=O)N(C)C3CCCCC3)cc2CC1C` (stereo not drawn) the max response was 10.2% (inactive).
In the case of `O=C(c1ccc(C(F)(F)F)cc1)C1CCCN(C(=O)c2csnn2)C1` (stereo not drawn), the max response is reported as 1.58% (inactive).
In the case of `Cc1cc(C)c(NC(=O)C[N+](C)(C)CC(O)COc2cccc3ccccc23)c(C)c1` (stereo not drawn), the max response is reported as -2.87% (inactive).
In the case of `Cc1cccc(C(=O)Nc2nnc(S(=O)(=O)N3CCCCCC3)s2)c1`, the max response is reported as -1.9% (inactive).
In the case of `Cn1cccc1/C=N/NC(=O)c1ccc(OC(F)(F)C(F)F)cc1`, the max response is reported as 38.1% (active).
In the case of `COc1ccccc1/C=C/C1=NC(=C\N(C)C)/C(=O)O1`, the max response is reported as 10.1% (active).
In the case of `COc1ccc(N2CCN(C3CC(=O)N(c4ccc5c(c4)OCCO5)C3=O)CC2)cc1` (stereo not drawn), the max response is reported as 1.96% (inactive).
For `COC(c1ccccc1)c1nnc(CCC(=O)N2CCN(CCOc3ccccc3)CC2)o1` (stereo not drawn), the max response was -3.13% (inactive).
For `O=C(/C=C/Nc1ccc(S(=O)(=O)Nc2cnc3ccccc3n2)cc1)c1cccnc1`, the max response was 19.6% (active).
With `O=C(NCc1ccccc1)C(c1cccnc1)N(C(=O)c1csnn1)c1ccc(F)cc1` (stereo not drawn) the max response was -4.58% (inactive).
For `CCOC(=O)Cc1csc(NC(=O)COc2ccc3c(C)cc(=O)oc3c2)n1`, the max response was 5.78% (inactive).
For `COc1ccccc1CNC(=O)c1cc(=O)c2ccccc2o1`, the max response was 28.7% (inactive).
With `Cn1c(=O)c2sccc2n(Cc2ccc(Br)cc2)c1=O` the max response was -2.03% (inactive).
For `COc1cc(C(=O)OCC(=O)NC(C)CCc2ccccc2)cc(OC)c1OC` (stereo not drawn), the max response was -8.18% (inactive).
In the case of `COc1ccc(NS(=O)(=O)c2cc(NC(=O)C3CCCCC3)ccc2N2CCOCC2)cc1`, the max response is reported as -4.24% (inactive).
For `CCN(Cc1ccccc1)C(=O)CCS(=O)(=O)c1ccc2c(c1)oc(=O)n2C`, the max response was 0.913% (inactive).
In the case of `CC(C)c1ccc(Nc2nnc(SCC(=O)c3nnc(-c4ccccc4)o3)s2)cc1`, the max response is reported as 23.6% (active).
With `CC(=O)Nc1ccc(S(=O)(=O)NC2Cc3ccccc3C2)cc1` the max response was -1.22% (inactive).
In the case of `COc1ccc(CN2CCN(C(=O)CCC(=O)Nc3nnc(C(C)C)s3)CC2)cc1F`, the max response is reported as -9.15% (inactive).
In the case of `COc1ccc2c(c1OC)C(=O)OC2Nc1nc(-c2ccccc2)cs1` (stereo not drawn), the max response is reported as 38.5% (active).
For `O=C(Nc1ccn(Cc2ccccc2)n1)c1cccc(F)c1`, the max response was 39% (active).
With `COc1cccc(NC(=O)C(Sc2nc3ccccc3c(=O)n2CC(C)C)c2ccccc2)c1` (stereo not drawn) the max response was 0.135% (inactive).
For `[O-][N+]12CCCCC1CCCC2CO` (stereo not drawn), the max response was -2.81% (inactive).
In the case of `C=CCOC(=O)C1=C(C)NC(C)=C(C(=O)OCC=C)C1c1cccs1`, the max response is reported as 63.9% (active).
With `CCN(C(=O)C1CCCN(c2nc(-c3ccc(OC)cc3)no2)C1)c1ccc(OC)cc1` (stereo not drawn) the max response was -1.83% (inactive).
For `Cc1cnc(CN(C)C(=O)CC2C(=O)NCCN2Cc2cccc(F)c2F)[nH]1` (stereo not drawn), the max response was 3.11% (inactive).
For `C=CCn1c(SCC(N)=O)nnc1-c1cc2c(s1)CCC(CC)C2` (stereo not drawn), the max response was 29.3% (active).
With `Cc1ccccc1CSCC(=O)NC(=O)NC(C)(C)C` the max response was 9.92% (inactive).
For `CC(C)C[C@@H](N)c1nnc(SCC(=O)c2ccc(Cl)cc2)o1`, the max response was -2.64% (inactive).
For `NS(=O)(=O)c1ccc(CNC(=O)c2cccc(Oc3ccccc3)c2)cc1`, the max response was 1.56% (inactive).
For `Cc1ccc(-c2nnc(-n3nnc4ccccc43)c3ccccc23)cc1`, the max response was 9.11% (inactive).
With `COc1ccccc1NC(=O)C1=C(C)NC(=O)NC1c1ccc(C)s1` (stereo not drawn) the max response was -3.68% (inactive).
For `COc1ccc(C(=O)NCC(=O)N/N=C/c2cccnc2)cc1`, the max response was -4.37% (inactive).
In the case of `C#C[C@]1(O)CC[C@H]2[C@@H]3CCC4=CC(=O)CC[C@@H]4[C@H]3CC[C@@]21CC`, the max response is reported as -12.5% (inactive) and -2.99% (inactive) and -5.94% (inactive).
In the case of `CCOc1ccc(NC(=O)c2ccc(CSc3nnnn3C)cc2)cc1`, the max response is reported as 20.2% (active).
For `COc1ccc(CC(=O)N/N=C(\C)c2ccccn2)cc1`, the max response was -3.12% (inactive).
For `CCN1CC(CN(C)Cc2nc(-c3ccc(Cl)cc3)no2)CC1=O` (stereo not drawn), the max response was 6.16% (inactive).
In the case of `COc1ccc(-n2cnnc2SCC(=O)Nc2cccc([N+](=O)[O-])c2)cc1`, the max response is reported as -4.87% (inactive).
For `C/C=C/C(=O)OCc1csc(CC(=O)Nc2ccccc2C)n1`, the max response was 7.73% (inactive).
With `CC(=O)N1CCC(C(=O)OCc2ccc(Cl)cc2)(c2ccccc2)CC1` the max response was 1.9% (inactive).
With `CCn1nc(C(=O)OCC(=O)N2c3ccccc3CC2C)c2ccccc2c1=O` (stereo not drawn) the max response was -2.9% (inactive).
With `O=C(Nc1cccnc1)c1ccc(Cl)cc1[N+](=O)[O-]` the max response was -1.02% (inactive).
With `O=C1CCN(CCCc2ccccc2)CCN1CCO` the max response was -4.59% (inactive).
For `Cc1nn(C)c(C)c1C(C)NC(=O)c1ccc(OC2CCN(Cc3ccccn3)CC2)cc1` (stereo not drawn), the max response was -1.08% (inactive).
With `O=C(Nc1cccc(C(=O)N2CCCC2)c1)c1ccccc1` the max response was -1.45% (inactive).
